Reference: PubChem BioAssay (Tox21)
Values without a mark were called inactive. Records with an inconclusive call do not appear. A call without a number means that no potency is given here. Activity calls are given as the source filed them. Unless noted, calls come from the whole dose curve; as a rule, active = well fitted curve in the direction sought with a large enough effect in the repeat runs; inconclusive = weak or mixed curves; inactive = no such curve, though single readings can be large; an effect the other way counts as inactive or inconclusive.

Tests used:
[1] = target: Thyrotropin-releasing hormone receptor (Homo sapiens) (UniProt P34981); assay: qHTS assay to identify small molecule agonists of the thyrotropin-releasing hormone receptor (TRHR) signaling pathway (AID 1346891; calls by dose curve;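 note: HEK293 cells expressing TRHR with calcium dye readout; series mostly up to about 58 µM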)
Sequence of Thyrotropin-releasing hormone receptor (Homo sapiens) (P34981 whole entry, looked up): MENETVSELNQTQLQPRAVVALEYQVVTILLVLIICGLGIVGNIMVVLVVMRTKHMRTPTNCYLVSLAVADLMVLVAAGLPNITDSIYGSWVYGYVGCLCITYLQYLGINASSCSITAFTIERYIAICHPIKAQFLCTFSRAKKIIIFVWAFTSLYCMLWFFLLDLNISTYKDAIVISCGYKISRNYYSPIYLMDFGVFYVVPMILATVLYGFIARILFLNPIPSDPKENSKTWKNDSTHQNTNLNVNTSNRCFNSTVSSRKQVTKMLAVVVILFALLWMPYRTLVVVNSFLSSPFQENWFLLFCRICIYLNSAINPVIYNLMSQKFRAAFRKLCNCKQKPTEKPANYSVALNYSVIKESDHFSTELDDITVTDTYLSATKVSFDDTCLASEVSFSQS
In short: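 Kinetic fluorescence (3 min, 1 s intervals) reported intracellular calcium after compound transfer onto TRHR-Hek293 cells pre-loaded with dye for 2 h at 37 °C.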

[2] = Human pregnane X receptor (PXR) small molecule agonists, qHTS cell viability counter screen (AID 1346977); note: nearly all actives have a fitted effect of over 50% in size
In short: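 HepG2 cells stably carrying the PXR-Luc reporter are cultured with 5% charcoal-stripped FBS and treated with compounds for 24hr. CellTiter-Fluor is added at 23hr and fluorescence is read after 1hr.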

[3] = Caspase-3/7 induction in HepG2 cells by small molecules, qHTS assay (AID 1346978); note: nearly all actives have a fitted effect of over 15% in size
In short: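 Wild-type HepG2 cells (2,000/well) were settled 5 h at 37 C, 5% CO2, then exposed to compounds in DMSO for 17 h. Caspase-3/7 activity was read by luminescence 30 min after adding Caspase-Glo 3/7 reagent at room temperature.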

[4] = Caspase-3/7 induction in CHO-K1 cells by small molecules, qHTS cell viability counter screen (AID 1346979); note: nearly all actives have a fitted effect of over 35% in size
In short: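 Seeding: 1,500 CHO-K1 cells/well. Rest: 5hr, 37C. Treatment: compounds in DMSO, 16hr. Read: CellTiter-Fluor, 1hr, fluorescence.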

[5] = Caspase-3/7 induction in CHO-K1 cells by small molecules, qHTS assay (AID 1346980); note: nearly all actives have a fitted effect of over 15% in size
In short: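 Wild-type cells were seeded at 1,500 per well and settled 5 hr at 37 C, 5% CO2, then exposed to DMSO-dissolved compounds for 17 hr. Caspase-Glo 3/7 reagent was added, and luminescence was read after 30min at room temperature.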

[6] = Caspase-3/7 induction in HepG2 cells by small molecules, qHTS cell viability counter screen (AID 1346981); note: series mostly up to about 92 µM; nearly all actives have a fitted effect of over 30% in size
In short: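 Steps: seed 2,000 HepG2 cells per well; incubate 5 hr at 37 C; pin-add compounds in DMSO; incubate 16 hr; add CellTiter-Fluor; after 1 hr at 37 C and 5% CO2, read fluorescence.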

[7] = target: Nuclear receptor subfamily 1 group I member 2 (Homo sapiens) (UniProt O75469); assay: Human pregnane X receptor (PXR) small molecule agonists, qHTS assay (AID 1346982); note: nearly all actives have a fitted effect of over 35% in size; note: potency is the fitted concentration of half-maximal effect
Sequence of Nuclear receptor subfamily 1 group I member 2 (Homo sapiens) (O75469 whole entry, looked up): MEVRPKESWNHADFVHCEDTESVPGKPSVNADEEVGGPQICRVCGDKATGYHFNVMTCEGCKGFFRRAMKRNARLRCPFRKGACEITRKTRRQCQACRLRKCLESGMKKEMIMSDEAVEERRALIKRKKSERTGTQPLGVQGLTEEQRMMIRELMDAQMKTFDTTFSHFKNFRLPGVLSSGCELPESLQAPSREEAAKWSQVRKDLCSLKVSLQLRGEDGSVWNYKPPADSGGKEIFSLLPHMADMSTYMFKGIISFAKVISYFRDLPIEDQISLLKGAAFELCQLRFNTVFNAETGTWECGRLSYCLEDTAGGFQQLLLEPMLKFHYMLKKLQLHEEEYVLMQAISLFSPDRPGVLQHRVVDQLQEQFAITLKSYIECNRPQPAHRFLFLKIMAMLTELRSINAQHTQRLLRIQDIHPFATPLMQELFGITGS
In short: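 Agonist mode qHTS: PXR-Luc HepG2 cells plated 5 hr before DMSO-dissolved compounds were pinned in, cultured 24 hr at 37 C, 5% CO2; ONE-Glo luminescence readout.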

[8] = target: Cytochrome P450 2D6 (Homo sapiens) (UniProt P10635); assay: Cytochrome P450 Family 2 Subfamily D Member 6 (CYP2D6) small molecule antagonists: luciferase reporter qHTS assay (AID 1671196); note: nearly all actives have a fitted effect of over 50% in size; note: potency is the fitted concentration of half-maximal effect; for activity change, negative = inhibition: series mostly up to about 120 µM
Sequence of Cytochrome P450 2D6 (Homo sapiens) (P10635 whole entry, looked up): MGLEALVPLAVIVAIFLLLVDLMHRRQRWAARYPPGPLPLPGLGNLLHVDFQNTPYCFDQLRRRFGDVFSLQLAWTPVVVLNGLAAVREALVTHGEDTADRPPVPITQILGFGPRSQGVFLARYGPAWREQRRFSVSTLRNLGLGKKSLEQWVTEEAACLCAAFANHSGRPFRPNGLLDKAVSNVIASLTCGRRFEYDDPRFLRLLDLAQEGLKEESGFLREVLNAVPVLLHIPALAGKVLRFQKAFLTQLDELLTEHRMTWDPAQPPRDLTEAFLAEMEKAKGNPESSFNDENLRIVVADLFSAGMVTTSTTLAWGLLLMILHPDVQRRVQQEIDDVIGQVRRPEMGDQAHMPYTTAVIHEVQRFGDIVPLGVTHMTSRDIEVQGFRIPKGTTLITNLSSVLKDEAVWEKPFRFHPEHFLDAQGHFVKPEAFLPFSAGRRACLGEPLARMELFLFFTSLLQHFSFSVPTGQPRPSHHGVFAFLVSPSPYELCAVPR
In short: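 P450-Glo format: CYP2D6 converts a proluciferin substrate to luciferin in an NADPH-driven reaction lasting 1 h at room temperature. Light output, proportional to CYP2D6 activity, reflects interference by test chemicals.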

[9] = target: Cytochrome P450 2C19 (Homo sapiens) (UniProt P33261); assay: Cytochrome P450 Family 2 Subfamily C Member 19 (CYP2C19) small molecule antagonists: luciferase reporter qHTS assay (AID 1671197); note: nearly all actives have a fitted effect of over 65% in size; note: potency is the fitted concentration of half-maximal effect; for activity change, negative = inhibition: series mostly up to about 120 µM
Sequence of Cytochrome P450 2C19 (Homo sapiens) (P33261 whole entry, looked up): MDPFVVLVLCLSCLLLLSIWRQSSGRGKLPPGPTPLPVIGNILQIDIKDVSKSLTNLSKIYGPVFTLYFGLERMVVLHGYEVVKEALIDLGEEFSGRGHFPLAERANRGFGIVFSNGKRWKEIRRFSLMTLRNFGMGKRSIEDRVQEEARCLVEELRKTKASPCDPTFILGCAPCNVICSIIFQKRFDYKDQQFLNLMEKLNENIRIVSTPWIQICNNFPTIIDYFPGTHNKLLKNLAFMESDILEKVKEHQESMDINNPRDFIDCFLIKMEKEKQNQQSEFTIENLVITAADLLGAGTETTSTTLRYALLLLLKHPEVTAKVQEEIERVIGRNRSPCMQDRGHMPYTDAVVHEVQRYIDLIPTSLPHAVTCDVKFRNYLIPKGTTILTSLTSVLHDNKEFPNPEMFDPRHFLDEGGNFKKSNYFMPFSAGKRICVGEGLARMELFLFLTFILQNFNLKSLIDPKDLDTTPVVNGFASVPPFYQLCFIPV
In short: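 First, compounds are pinned into enzyme-substrate mix and held 10 min at room temperature. Second, NADPH regeneration solution is added and plates incubate 1 h at 37C. Third, detection reagent is added and luminescence read after 20 min.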

[10] = target: Voltage-gated inwardly rectifying potassium channel KCNH2 (Homo sapiens) (UniProt Q12809); assay: Human Ether-a-go-go-Related Gene (hERG) channel small molecule antagonists: fluorescence cell-based qHTS assay (AID 1671200); note: nearly all actives have a fitted effect of over 50% in size; note: potency is the fitted concentration of half-maximal effect;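 for activity change, negative = inhibition: hERG-expressing U2OS cells given a thallium stimulus after FluxOR II dye loading; series mostly up to about 77 µM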
Sequence of Voltage-gated inwardly rectifying potassium channel KCNH2 (Homo sapiens) (Q12809 whole entry, looked up): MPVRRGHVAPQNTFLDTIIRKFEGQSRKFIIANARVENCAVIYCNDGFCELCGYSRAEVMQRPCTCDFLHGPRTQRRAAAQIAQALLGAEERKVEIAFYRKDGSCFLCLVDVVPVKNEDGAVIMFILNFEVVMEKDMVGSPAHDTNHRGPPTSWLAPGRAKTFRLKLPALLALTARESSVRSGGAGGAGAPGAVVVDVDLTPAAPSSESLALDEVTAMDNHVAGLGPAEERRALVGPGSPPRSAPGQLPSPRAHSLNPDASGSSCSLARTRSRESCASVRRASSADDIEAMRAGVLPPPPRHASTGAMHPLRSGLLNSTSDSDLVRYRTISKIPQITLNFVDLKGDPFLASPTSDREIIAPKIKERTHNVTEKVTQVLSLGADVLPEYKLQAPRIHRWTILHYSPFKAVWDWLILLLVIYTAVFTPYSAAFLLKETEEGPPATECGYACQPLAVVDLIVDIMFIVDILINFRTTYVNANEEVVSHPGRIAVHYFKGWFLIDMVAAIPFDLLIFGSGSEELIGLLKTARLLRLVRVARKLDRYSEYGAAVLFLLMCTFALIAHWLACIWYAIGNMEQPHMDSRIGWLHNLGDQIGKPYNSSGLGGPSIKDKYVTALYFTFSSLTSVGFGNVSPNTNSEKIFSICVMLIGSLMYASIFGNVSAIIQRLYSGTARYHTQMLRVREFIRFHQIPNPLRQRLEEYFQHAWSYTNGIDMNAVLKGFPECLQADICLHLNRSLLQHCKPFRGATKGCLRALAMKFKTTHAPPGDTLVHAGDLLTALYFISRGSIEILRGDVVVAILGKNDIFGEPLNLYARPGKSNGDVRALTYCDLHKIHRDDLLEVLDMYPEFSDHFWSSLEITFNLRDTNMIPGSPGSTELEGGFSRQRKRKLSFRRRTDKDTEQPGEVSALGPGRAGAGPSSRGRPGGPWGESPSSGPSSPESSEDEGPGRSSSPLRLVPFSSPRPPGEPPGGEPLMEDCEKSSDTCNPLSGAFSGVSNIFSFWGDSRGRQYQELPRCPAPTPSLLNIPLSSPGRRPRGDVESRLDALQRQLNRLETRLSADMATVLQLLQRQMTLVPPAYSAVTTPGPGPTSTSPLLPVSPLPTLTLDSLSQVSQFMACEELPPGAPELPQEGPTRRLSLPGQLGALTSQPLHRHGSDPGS
In short: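 First, 1000 cells per well are seeded and cultured overnight at 37 C. Next, FluxOR II dye is loaded for 1 h at room temperature, protected from light. After 10 more minutes, stimulus is added and fluorescence is read.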

[11] = target: Cytochrome P450 3A4 (Homo sapiens) (UniProt P08684); assay: Cytochrome P450 Family 3 Subfamily A Member 4 (CYP3A4) small molecule antagonists: luciferase reporter qHTS assay (AID 1671201); note: series mostly up to about 120 µM; nearly all actives have a fitted effect of over 50% in size
Sequence of Cytochrome P450 3A4 (Homo sapiens) (P08684 whole entry, looked up): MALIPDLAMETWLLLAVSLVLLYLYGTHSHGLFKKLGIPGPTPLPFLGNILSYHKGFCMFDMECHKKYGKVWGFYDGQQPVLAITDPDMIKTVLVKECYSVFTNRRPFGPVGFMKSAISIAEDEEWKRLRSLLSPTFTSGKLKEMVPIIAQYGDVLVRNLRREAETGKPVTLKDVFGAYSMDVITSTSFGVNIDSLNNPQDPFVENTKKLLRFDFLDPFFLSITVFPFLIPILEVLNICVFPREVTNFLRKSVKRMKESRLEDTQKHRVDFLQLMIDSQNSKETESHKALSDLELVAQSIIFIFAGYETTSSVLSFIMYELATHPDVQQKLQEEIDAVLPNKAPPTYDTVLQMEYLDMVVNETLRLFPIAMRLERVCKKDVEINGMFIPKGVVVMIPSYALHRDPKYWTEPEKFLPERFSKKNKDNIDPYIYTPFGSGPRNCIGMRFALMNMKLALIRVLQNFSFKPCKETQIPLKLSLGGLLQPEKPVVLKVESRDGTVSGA
In short: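 Enzyme and proluciferin substrate are mixed with test chemicals for 10 min, then NADPH regeneration system drives turnover for 1 h at room temperature. A detection reagent halts the reaction; luminescence after 20 min gives relative activity.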

[12] = target: Nuclear receptor subfamily 1 group I member 2 (Rattus norvegicus) (UniProt Q9R1A7); assay: Rat pregnane X receptor (rPXR) activation by small molecules, qHTS assay (AID 1346983); conditions: rPXR luciferase reporter cells, One-Glo luminescence, 24 h; max activation: stronger effect = higher value; note: nearly all actives have a fitted effect of over 20% in size; note: potency is the fitted concentration of half-maximal effect
Sequence of Nuclear receptor subfamily 1 group I member 2 (Rattus norvegicus) (Q9R1A7 whole entry, looked up): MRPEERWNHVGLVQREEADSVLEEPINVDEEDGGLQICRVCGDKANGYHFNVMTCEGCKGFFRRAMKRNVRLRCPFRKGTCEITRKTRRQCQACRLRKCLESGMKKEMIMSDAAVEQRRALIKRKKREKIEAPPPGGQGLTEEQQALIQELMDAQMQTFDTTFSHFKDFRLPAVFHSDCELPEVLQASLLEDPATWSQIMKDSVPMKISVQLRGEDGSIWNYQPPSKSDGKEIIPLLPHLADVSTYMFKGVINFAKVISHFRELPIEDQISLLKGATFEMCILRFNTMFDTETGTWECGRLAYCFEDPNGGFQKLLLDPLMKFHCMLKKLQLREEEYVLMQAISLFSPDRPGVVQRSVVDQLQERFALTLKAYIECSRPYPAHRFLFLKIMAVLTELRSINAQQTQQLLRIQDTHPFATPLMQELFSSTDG
In short: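 Cell-based rPXR luciferase reporter assay, 2,000 cells per well, rested 5hr at 37 C before compound addition in DMSO, then 24 hr at 37 C. One-Glo reagent was added and luminescence read after 30 min at room temperature.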

[13] = target: Nuclear receptor subfamily 1 group I member 2 (Homo sapiens) (UniProt O75469); assay: Human pregnane X receptor (PXR) activation by small molecules, qHTS assay (AID 1346985); note: nearly all actives have a fitted effect of over 40% in size; note: potency is the fitted concentration of half-maximal effect
In short: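 DPX-2 cells (HepG2 co-transfected with a PXR response element and a CYP3A4-promoter luciferase construct) were seeded at 2,000 per well, rested 5 hr at 37C, then exposed to DMSO-dissolved compounds for 24 hr. Activation was read as luciferase luminescence.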

[14] = target: Cytochrome P450 2C9 (Homo sapiens) (UniProt P11712); assay: Cytochrome P450 Family 2 Subfamily C Member 9 (CYP2C9) small molecule antagonists: luciferase reporter qHTS assay (AID 1671198); note: nearly all actives have a fitted effect of over 50% in size; note: potency is the fitted concentration of half-maximal effect; for activity change, negative = inhibition: series mostly up to about 120 µM
Sequence of Cytochrome P450 2C9 (Homo sapiens) (P11712 whole entry, looked up): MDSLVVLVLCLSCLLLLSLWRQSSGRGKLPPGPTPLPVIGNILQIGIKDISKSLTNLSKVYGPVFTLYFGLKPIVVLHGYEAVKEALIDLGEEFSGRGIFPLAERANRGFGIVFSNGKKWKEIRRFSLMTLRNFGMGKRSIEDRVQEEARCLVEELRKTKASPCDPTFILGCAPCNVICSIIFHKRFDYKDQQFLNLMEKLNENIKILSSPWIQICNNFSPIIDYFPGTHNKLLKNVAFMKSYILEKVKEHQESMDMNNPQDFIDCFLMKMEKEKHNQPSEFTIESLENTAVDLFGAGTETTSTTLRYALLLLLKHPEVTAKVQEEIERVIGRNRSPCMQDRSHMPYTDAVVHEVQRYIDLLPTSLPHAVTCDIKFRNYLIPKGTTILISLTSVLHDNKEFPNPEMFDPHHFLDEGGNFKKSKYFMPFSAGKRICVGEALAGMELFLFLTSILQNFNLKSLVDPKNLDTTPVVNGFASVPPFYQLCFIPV
In short: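 CYP2C9 activity was measured with a P450-Glo proluciferin substrate. Enzyme–substrate mix was held with compound for 10 min at room temperature, then NADPH regeneration solution was added for 1 h at 37C. Luciferin product was read as luminescence.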

[15] = target: Nuclear receptor subfamily 1 group I member 2 (Homo sapiens) (UniProt O75469); assay: CYP3A4 induction through human pregnane X receptor (PXR) by small molecules, qHTS assay (AID 1346984); note: nearly all actives have a fitted effect of over 40% in size
In short: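 Steps: seed DPX-2 cells, 5 hr at 37C; pin-transfer compounds; 24 hr at 37C; add Luciferin-IPA (3uM final), 3 hr at 37C; add One-Glo, 30 min RT; read luminescence.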

[16] = target: Cytochrome P450 1A2 (Homo sapiens) (UniProt P05177); assay: Cytochrome P450 Family 1 Subfamily A Member 2 (CYP1A2) small molecule antagonists: luciferase reporter qHTS assay (AID 1671199); note: nearly all actives have a fitted effect of over 50% in size; note: potency is the fitted concentration of half-maximal effect; for activity change, negative = inhibition: series mostly up to about 120 µM
Sequence of Cytochrome P450 1A2 (Homo sapiens) (P05177 whole entry, looked up): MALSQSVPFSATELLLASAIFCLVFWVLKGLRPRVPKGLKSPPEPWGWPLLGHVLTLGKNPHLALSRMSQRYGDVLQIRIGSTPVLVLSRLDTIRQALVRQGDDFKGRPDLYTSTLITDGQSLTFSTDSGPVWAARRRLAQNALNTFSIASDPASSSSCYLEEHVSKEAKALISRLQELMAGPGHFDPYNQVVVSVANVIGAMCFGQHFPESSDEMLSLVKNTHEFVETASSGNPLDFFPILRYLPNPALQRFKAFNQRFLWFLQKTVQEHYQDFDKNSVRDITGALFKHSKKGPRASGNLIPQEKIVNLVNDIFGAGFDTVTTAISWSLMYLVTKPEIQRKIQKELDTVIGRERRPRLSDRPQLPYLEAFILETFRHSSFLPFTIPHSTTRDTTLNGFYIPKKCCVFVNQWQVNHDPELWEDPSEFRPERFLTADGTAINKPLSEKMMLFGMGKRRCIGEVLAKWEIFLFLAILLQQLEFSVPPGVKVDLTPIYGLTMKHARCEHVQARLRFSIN
In short: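 Inhibition of CYP1A2 conversion of proluciferin to luciferin, detected by luminescence. Reaction run 1 h at room temperature with NADPH regeneration after brief compound preincubation.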

COc1ccc(COC=O)cc1
outcome [1]: inactive
Potency [2]: inactive
outcome [3]: inactive
Potency [4]: inactive
outcome [5]: inactive
outcome [6]: inactive
Potency [7]: inactive
Potency [8]: inactive
Potency [9]: inactive
Potency [10]: inactive
Potency [11]: inactive

CCn1cc(C(=O)O)c(=O)c2cc(F)c(N3CCN(C)CC3)cc21
activation [1]: 0.129% [at 11.8 µM]
activity change, negative = cytotoxicity [2]: 4.23% [at 19 µM]
caspase activation [3]: -0.273% [at 19 µM]
activity change, negative = cytotoxicity [4]: 6.37% [at 19 µM]
caspase-3/7 activation [5]: 0.47% [at 19 µM]
activity change, negative = cytotoxicity [6]: 0.0199% [at 19 µM]
activation [7]: -5.92% [at 19 µM]
max activation [12]: -0.517%
Potency [13]: inactive

CC(=O)c1ccc(C)cc1
outcome [1]: inactive
Potency [2]: inactive
outcome [3]: inactive
Potency [4]: inactive
outcome [5]: inactive
outcome [6]: inactive
Potency [7]: inactive
Potency [8]: inactive
Potency [9]: inactive
Potency [14]: inactive
Potency [10]: inactive
Potency [11]: inactive

NC1CCN(c2cccc(Cl)n2)CC1
outcome [1]: inactive
Potency [2]: inactive
outcome [3]: inactive
Potency [4]: inactive
outcome [5]: inactive
outcome [6]: inactive
Potency [7]: inactive
Potency [8]: 1.23 µM (active)
Potency [9]: inactive
Potency [14]: inactive
Potency [10]: inactive
Potency [11]: inactive

NCC[C@H](O)C(=O)N[C@@H]1C[C@H](N)[C@@H](O[C@H]2O[C@H](CN)[C@@H](O)[C@H](O)[C@H]2O)[C@H](O)[C@H]1O[C@H]1O[C@H](CO)[C@@H](O)[C@H](N)[C@H]1O
activation [1]: -0.0262% [at 0.218 µM]
activity change, negative = cytotoxicity [2]: -0.464% [at 0.349 µM]
caspase activation [3]: -1.92% [at 0.349 µM]
activity change, negative = cytotoxicity [4]: -5.52% [at 0.349 µM]
caspase-3/7 activation [5]: -0.155% [at 0.349 µM]
activity change, negative = cytotoxicity [6]: -0.33% [at 0.349 µM]
activation [7]: -0.318% [at 0.349 µM]
max activation [12]: -10.2%
Potency [15]: inactive
Potency [13]: inactive
activity change, negative = inhibition [8]: -0.464% [at 0.435 µM]
activity change, negative = inhibition [9]: 3.5% [at 0.435 µM]
activity change, negative = inhibition [16]: 12.4% [at 0.435 µM]
activity change, negative = inhibition [10]: 0.203% [at 0.29 µM]
activity change, negative = inhibition [11]: 8.51% [at 0.435 µM]

C=C(C)C1CC=C(C)C(O)C1 (stereo not given)
outcome [1]: inactive
Potency [2]: inactive
outcome [3]: inactive
Potency [4]: inactive
outcome [5]: inactive
outcome [6]: inactive
Potency [7]: 48.8 µM (active)
Potency [8]: inactive
Potency [9]: inactive
Potency [14]: inactive
Potency [16]: 40.1 µM (active)
Potency [10]: inactive
Potency [11]: inactive

COc1ccc2cc(C=O)ccc2c1
outcome [1]: inactive
Potency [2]: inactive
outcome [3]: inactive
Potency [4]: inactive
outcome [5]: inactive
outcome [6]: inactive
Potency [7]: inactive
Potency [8]: inactive
Potency [9]: 15.5 µM (active)
Potency [16]: 13.8 µM (active)
Potency [10]: inactive
Potency [11]: inactive

COC(=O)[C@H]1[C@H]2C[C@@H]3c4[nH]c5cc(OC)ccc5c4CCN3C[C@H]2C[C@@H](OC(=O)COc2ccc(OC)cc2)[C@@H]1OC
outcome [1]: inactive
Potency [2]: inactive
outcome [3]: inactive
Potency [4]: inactive
outcome [5]: inactive
outcome [6]: inactive
Potency [7]: inactive
max activation [12]: -1.88%
Potency [15]: inactive
Potency [13]: 10 µM (active)
Potency [8]: 17.4 µM (active)
Potency [14]: 27.5 µM (active)
Potency [10]: 0.601 µM (active)

Cn1ccc2cc3c(cc21)CCN3C(=O)Nc1cccnc1
activation [1]: -0.003% [at 11.8 µM]
activity change, negative = cytotoxicity [2]: 0% [at 19 µM]
caspase activation [3]: 0.602% [at 19 µM]
activity change, negative = cytotoxicity [4]: 5.05% [at 19 µM]
caspase-3/7 activation [5]: -1.75% [at 19 µM]
activity change, negative = cytotoxicity [6]: 1.32% [at 19 µM]
Potency [7]: 3.66 µM (active)
Potency [12]: 12.6 µM (active)
Potency [15]: inactive
Potency [13]: 12.6 µM (active)
activity change, negative = inhibition [8]: -16.8% [at 23.6 µM]
Potency [16]: 0.0791 µM (active)
activity change, negative = inhibition [10]: 2.6% [at 15.8 µM]
